Experiments:
Assay in all cases: DAPPL (digital affinity profiling via proximity ligation, sequencing); 10 mM Tris-HCl pH 7.5, 50 mM NaCl, 1 mM DTT, 4% glycerol, room temperature, 30 min; GST-TFs on glutathione beads, 16-mer random dsDNA library, 0.1% formaldehyde crosslink after washing; high values mean tight binding
Conditions in all cases: protein: recombinant; tags: N-terminal GST; dsDNA, one strand shown
[1] = target: T1, ERF (Homo sapiens, UniProt P50548 1-548)
T1 sequence: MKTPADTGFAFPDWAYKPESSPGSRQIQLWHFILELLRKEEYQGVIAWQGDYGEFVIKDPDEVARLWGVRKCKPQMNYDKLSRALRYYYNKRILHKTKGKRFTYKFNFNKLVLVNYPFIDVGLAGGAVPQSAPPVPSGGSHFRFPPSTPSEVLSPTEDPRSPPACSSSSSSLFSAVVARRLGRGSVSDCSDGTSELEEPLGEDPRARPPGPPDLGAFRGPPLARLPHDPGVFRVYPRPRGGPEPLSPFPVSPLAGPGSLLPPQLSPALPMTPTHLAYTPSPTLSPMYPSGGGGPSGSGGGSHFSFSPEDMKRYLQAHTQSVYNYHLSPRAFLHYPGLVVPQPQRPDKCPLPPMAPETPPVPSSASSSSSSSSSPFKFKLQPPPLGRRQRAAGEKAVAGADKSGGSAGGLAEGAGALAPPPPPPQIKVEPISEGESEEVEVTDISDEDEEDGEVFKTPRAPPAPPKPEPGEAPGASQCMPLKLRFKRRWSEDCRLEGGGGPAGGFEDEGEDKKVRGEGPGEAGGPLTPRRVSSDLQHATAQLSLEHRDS
In short: (§1)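 Sequencing on an Illumina NextSeq500 followed washing, crosslinking with 0.1% formaldehyde, proximity ligation (BsaI/T4 ligase, 1 h, 37 °C) and PCR amplification of pools that had been incubated for 30 min at room temperature with 200 nmole of a random double-stranded 16-mer DNA library in Tris/NaCl/DTT/glycerol buffer. Each pool held DNA-barcoded human transcription factors, expressed in yeast as GST fusions and captured on glutathione beads, plus a tag-only sample. Binding signal is a hexamer's read frequency for a factor divided by its frequency in the tag-only sample.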

[2] = target: T2, ETV3L (Homo sapiens, UniProt Q6ZN32 1-361)
T2 sequence: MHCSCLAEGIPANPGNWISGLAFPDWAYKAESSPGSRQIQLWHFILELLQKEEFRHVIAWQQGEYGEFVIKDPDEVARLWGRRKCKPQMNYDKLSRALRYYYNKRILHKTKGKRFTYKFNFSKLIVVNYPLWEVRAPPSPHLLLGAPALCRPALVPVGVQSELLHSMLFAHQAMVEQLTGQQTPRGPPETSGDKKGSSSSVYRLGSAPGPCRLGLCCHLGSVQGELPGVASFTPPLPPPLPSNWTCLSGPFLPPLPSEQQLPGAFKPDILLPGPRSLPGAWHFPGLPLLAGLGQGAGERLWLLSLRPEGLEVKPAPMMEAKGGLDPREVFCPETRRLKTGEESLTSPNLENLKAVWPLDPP
In short: as §1

[3] = target: T3, ETS2 (Homo sapiens, UniProt P15036 1-469)
T3 sequence: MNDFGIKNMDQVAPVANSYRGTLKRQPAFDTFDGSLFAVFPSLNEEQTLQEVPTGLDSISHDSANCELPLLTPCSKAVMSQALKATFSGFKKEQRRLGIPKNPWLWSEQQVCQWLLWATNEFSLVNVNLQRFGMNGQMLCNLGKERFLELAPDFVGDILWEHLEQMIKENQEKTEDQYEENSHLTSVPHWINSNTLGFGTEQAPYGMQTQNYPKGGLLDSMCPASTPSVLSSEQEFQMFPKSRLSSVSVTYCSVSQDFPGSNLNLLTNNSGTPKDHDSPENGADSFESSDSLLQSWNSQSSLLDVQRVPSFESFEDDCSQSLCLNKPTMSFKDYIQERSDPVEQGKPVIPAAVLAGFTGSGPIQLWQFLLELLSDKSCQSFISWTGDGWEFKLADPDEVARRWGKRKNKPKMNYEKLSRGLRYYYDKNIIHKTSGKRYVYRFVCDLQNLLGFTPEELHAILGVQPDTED
In short: as §1

[4] = target: T4, SPDEF (Homo sapiens, UniProt O95238 1-335)
T4 sequence: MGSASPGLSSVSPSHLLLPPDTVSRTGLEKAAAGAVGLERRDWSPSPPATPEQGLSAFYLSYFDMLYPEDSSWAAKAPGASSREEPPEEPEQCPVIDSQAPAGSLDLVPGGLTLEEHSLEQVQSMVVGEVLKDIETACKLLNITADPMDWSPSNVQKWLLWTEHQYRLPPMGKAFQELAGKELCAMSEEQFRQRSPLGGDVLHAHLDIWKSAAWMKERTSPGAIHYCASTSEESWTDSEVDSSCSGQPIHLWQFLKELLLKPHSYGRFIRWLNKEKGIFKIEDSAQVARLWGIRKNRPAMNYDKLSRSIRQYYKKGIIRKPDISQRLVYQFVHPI
In short: as §1

[5] = target: T5, ETV7 (Homo sapiens, UniProt Q9Y603 1-341)
T5 sequence: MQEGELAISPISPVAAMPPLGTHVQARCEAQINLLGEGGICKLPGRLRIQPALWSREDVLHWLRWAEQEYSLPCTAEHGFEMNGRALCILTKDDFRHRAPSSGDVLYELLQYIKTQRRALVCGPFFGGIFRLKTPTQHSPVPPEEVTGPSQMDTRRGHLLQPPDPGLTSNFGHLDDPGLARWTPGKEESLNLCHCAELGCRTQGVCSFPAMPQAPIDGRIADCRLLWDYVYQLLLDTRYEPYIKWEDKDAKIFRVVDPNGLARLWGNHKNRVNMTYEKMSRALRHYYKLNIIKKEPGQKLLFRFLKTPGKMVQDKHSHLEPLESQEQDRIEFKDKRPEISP
In short: as §1

[6] = target: T6, ELF5 (Homo sapiens, UniProt Q9UKW6-2 1-255)
T6 sequence: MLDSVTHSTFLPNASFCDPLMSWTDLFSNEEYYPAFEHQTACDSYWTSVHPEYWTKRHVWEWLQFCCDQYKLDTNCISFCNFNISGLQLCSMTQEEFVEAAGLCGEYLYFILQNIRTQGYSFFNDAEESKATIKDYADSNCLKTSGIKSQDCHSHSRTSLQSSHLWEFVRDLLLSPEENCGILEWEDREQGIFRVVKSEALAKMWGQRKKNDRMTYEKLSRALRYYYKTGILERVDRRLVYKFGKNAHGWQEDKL
In short: as §1

[7] = target: T7, ETV3 (Homo sapiens, UniProt P41162-2 1-143)
T7 sequence: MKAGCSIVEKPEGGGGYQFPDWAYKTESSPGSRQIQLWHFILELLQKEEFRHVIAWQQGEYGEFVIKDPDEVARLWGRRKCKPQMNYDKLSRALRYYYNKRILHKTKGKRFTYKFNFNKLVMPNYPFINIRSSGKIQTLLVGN
In short: as §1

[8] = target: ETV6 (Homo sapiens, UniProt P41212 1-452)
In short: as §1

Sequence of ETV6 (P41212 whole entry): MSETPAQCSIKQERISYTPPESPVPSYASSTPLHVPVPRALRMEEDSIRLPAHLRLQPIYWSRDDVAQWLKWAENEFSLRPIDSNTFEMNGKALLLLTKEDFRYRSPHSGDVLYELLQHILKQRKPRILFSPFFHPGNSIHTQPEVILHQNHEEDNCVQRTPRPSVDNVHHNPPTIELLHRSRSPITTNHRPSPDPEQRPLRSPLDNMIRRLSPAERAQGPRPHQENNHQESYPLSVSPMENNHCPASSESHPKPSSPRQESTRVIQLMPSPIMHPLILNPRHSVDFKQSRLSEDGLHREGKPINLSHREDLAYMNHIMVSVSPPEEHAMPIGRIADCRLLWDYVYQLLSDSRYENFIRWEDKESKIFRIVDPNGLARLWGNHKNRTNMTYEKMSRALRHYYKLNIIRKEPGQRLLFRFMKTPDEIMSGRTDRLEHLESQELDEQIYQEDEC

Row | Sequence | binding signal [1] | binding signal [2] | binding signal [3] | binding signal [4] | binding signal [5] | binding signal [6] | binding signal [7] | binding signal [8]
1 | GGAAAA | 1.12 fold enrichment (6-mer frequency, TF over GST control) | 1.31 fold enrichment (6-mer frequency, TF over GST control) | 1.27 fold enrichment (6-mer frequency, TF over GST control) | 1.12 fold enrichment (6-mer frequency, TF over GST control) | 1.26 fold enrichment (6-mer frequency, TF over GST control) | 1.67 fold enrichment (6-mer frequency, TF over GST control) | 1.31 fold enrichment (6-mer frequency, TF over GST control) | 1.53 fold enrichment (6-mer frequency, TF over GST control)
2 | CCAACG | 1.29 fold enrichment (6-mer frequency, TF over GST control) | 1.1 fold enrichment (6-mer frequency, TF over GST control) | 1.08 fold enrichment (6-mer frequency, TF over GST control) | 1.13 fold enrichment (6-mer frequency, TF over GST control) | 1.13 fold enrichment (6-mer frequency, TF over GST control) | 1.1 fold enrichment (6-mer frequency, TF over GST control) | 1.09 fold enrichment (6-mer frequency, TF over GST control) | 1.22 fold enrichment (6-mer frequency, TF over GST control)
3 | TTTCCT | 2.28 fold enrichment (6-mer frequency, TF over GST control) | 2.43 fold enrichment (6-mer frequency, TF over GST control) | 2.44 fold enrichment (6-mer frequency, TF over GST control) | 2.34 fold enrichment (6-mer frequency, TF over GST control) | 2.31 fold enrichment (6-mer frequency, TF over GST control) | 4.16 fold enrichment (6-mer frequency, TF over GST control) | 2.73 fold enrichment (6-mer frequency, TF over GST control) | 2.86 fold enrichment (6-mer frequency, TF over GST control)
4 | TTGCAG | 1.24 fold enrichment (6-mer frequency, TF over GST control) | 1.11 fold enrichment (6-mer frequency, TF over GST control) | 1.19 fold enrichment (6-mer frequency, TF over GST control) | 1.14 fold enrichment (6-mer frequency, TF over GST control) | 1.13 fold enrichment (6-mer frequency, TF over GST control) | 1.08 fold enrichment (6-mer frequency, TF over GST control) | 1.1 fold enrichment (6-mer frequency, TF over GST control) | 1.12 fold enrichment (6-mer frequency, TF over GST control)
5 | ACCCAA | 1.13 fold enrichment (6-mer frequency, TF over GST control) | 1.13 fold enrichment (6-mer frequency, TF over GST control) | 1.04 fold enrichment (6-mer frequency, TF over GST control) | 1.04 fold enrichment (6-mer frequency, TF over GST control) | 1.14 fold enrichment (6-mer frequency, TF over GST control) | 1.06 fold enrichment (6-mer frequency, TF over GST control) | 1.01 fold enrichment (6-mer frequency, TF over GST control) | 1.09 fold enrichment (6-mer frequency, TF over GST control)
6 | CGTCTT | 1.24 fold enrichment (6-mer frequency, TF over GST control) | 1.4 fold enrichment (6-mer frequency, TF over GST control) | 1.4 fold enrichment (6-mer frequency, TF over GST control) | 1.48 fold enrichment (6-mer frequency, TF over GST control) | 1.41 fold enrichment (6-mer frequency, TF over GST control) | 1.5 fold enrichment (6-mer frequency, TF over GST control) | 1.44 fold enrichment (6-mer frequency, TF over GST control) | 1.5 fold enrichment (6-mer frequency, TF over GST control)
7 | ATGTAC | 1.19 fold enrichment (6-mer frequency, TF over GST control) | 1.32 fold enrichment (6-mer frequency, TF over GST control) | 1.42 fold enrichment (6-mer frequency, TF over GST control) | 1.67 fold enrichment (6-mer frequency, TF over GST control) | 1.41 fold enrichment (6-mer frequency, TF over GST control) | 1.28 fold enrichment (6-mer frequency, TF over GST control) | 1.19 fold enrichment (6-mer frequency, TF over GST control) | 1.32 fold enrichment (6-mer frequency, TF over GST control)
8 | TATGCC | 1.16 fold enrichment (6-mer frequency, TF over GST control) | 1.12 fold enrichment (6-mer frequency, TF over GST control) | 1.21 fold enrichment (6-mer frequency, TF over GST control) | 1.23 fold enrichment (6-mer frequency, TF over GST control) | 1.19 fold enrichment (6-mer frequency, TF over GST control) | 1.14 fold enrichment (6-mer frequency, TF over GST control) | 1.17 fold enrichment (6-mer frequency, TF over GST control) | 1.22 fold enrichment (6-mer frequency, TF over GST control)
9 | GGAAGC | 1.43 fold enrichment (6-mer frequency, TF over GST control) | 1.5 fold enrichment (6-mer frequency, TF over GST control) | 1.6 fold enrichment (6-mer frequency, TF over GST control) | 1.55 fold enrichment (6-mer frequency, TF over GST control) | 1.62 fold enrichment (6-mer frequency, TF over GST control) | 1.95 fold enrichment (6-mer frequency, TF over GST control) | 1.69 fold enrichment (6-mer frequency, TF over GST control) | 1.92 fold enrichment (6-mer frequency, TF over GST control)
10 | CACAAA | 1.18 fold enrichment (6-mer frequency, TF over GST control) | 1.16 fold enrichment (6-mer frequency, TF over GST control) | 1.16 fold enrichment (6-mer frequency, TF over GST control) | 1.12 fold enrichment (6-mer frequency, TF over GST control) | 1.01 fold enrichment (6-mer frequency, TF over GST control) | 1.1 fold enrichment (6-mer frequency, TF over GST control) | 1.09 fold enrichment (6-mer frequency, TF over GST control) | 1.08 fold enrichment (6-mer frequency, TF over GST control)
11 | TCCGTT | 1.53 fold enrichment (6-mer frequency, TF over GST control) | 1.46 fold enrichment (6-mer frequency, TF over GST control) | 1.54 fold enrichment (6-mer frequency, TF over GST control) | 1.74 fold enrichment (6-mer frequency, TF over GST control) | 1.41 fold enrichment (6-mer frequency, TF over GST control) | 1.66 fold enrichment (6-mer frequency, TF over GST control) | 1.58 fold enrichment (6-mer frequency, TF over GST control) | 1.49 fold enrichment (6-mer frequency, TF over GST control)
12 | CTTTAA | 1.32 fold enrichment (6-mer frequency, TF over GST control) | 1.34 fold enrichment (6-mer frequency, TF over GST control) | 1.33 fold enrichment (6-mer frequency, TF over GST control) | 1.28 fold enrichment (6-mer frequency, TF over GST control) | 1.2 fold enrichment (6-mer frequency, TF over GST control) | 1.32 fold enrichment (6-mer frequency, TF over GST control) | 1.23 fold enrichment (6-mer frequency, TF over GST control) | 1.23 fold enrichment (6-mer frequency, TF over GST control)
13 | ACACAC | 1.14 fold enrichment (6-mer frequency, TF over GST control) | 1.15 fold enrichment (6-mer frequency, TF over GST control) | 1.17 fold enrichment (6-mer frequency, TF over GST control) | 1.14 fold enrichment (6-mer frequency, TF over GST control) | 1.19 fold enrichment (6-mer frequency, TF over GST control) | 1.16 fold enrichment (6-mer frequency, TF over GST control) | 1.18 fold enrichment (6-mer frequency, TF over GST control) | 1.21 fold enrichment (6-mer frequency, TF over GST control)
14 | CTCATA | 1.35 fold enrichment (6-mer frequency, TF over GST control) | 1.3 fold enrichment (6-mer frequency, TF over GST control) | 1.35 fold enrichment (6-mer frequency, TF over GST control) | 1.33 fold enrichment (6-mer frequency, TF over GST control) | 1.32 fold enrichment (6-mer frequency, TF over GST control) | 1.39 fold enrichment (6-mer frequency, TF over GST control) | 1.26 fold enrichment (6-mer frequency, TF over GST control) | 1.27 fold enrichment (6-mer frequency, TF over GST control)
15 | TGTCTA | 1.21 fold enrichment (6-mer frequency, TF over GST control) | 1.08 fold enrichment (6-mer frequency, TF over GST control) | 1.18 fold enrichment (6-mer frequency, TF over GST control) | 1.2 fold enrichment (6-mer frequency, TF over GST control) | 1.28 fold enrichment (6-mer frequency, TF over GST control) | 1.24 fold enrichment (6-mer frequency, TF over GST control) | 1.23 fold enrichment (6-mer frequency, TF over GST control) | 1.07 fold enrichment (6-mer frequency, TF over GST control)

Source: article PMC7862700, “An all-to-all approach to the identification of sequence-specific readers for epigenetic DNA modifications on cytosine”
